High-throughput results (PubChem)
Hits are enriched below; roughly 2.2% of the tested compounds scored in any of these assays.
CHT allo act: allosteric activators of human choline transporter CHT; Q9GZV3; hit rate 0.49% among 310,000; CHT-expressing cells, membrane potential dye, choline EC20; hits give high values; LV-AA mutant CHT in HEK293 cells; B-score at 10 µM; AID 488977;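 active means initial fluorescence not abnormally high and integrated response B-score, plate-corrected, over 3 SD above library mean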
Target sequence (Q9GZV3 whole entry, looked up): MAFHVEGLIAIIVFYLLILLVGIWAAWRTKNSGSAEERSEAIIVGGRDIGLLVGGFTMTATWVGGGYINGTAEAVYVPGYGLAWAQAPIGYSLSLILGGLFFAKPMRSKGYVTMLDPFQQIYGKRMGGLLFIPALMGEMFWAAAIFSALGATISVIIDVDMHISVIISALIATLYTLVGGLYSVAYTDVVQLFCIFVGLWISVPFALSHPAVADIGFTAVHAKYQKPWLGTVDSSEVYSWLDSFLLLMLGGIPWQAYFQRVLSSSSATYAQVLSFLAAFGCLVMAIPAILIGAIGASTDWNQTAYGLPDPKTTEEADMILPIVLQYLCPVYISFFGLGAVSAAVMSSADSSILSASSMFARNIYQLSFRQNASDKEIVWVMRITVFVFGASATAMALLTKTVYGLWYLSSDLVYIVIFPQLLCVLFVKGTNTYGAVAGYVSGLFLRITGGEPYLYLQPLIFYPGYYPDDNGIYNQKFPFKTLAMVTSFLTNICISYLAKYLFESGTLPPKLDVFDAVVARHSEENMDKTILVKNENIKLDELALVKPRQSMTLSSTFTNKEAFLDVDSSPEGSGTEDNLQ
Platelet DG rel: platelet dense granule release activity; hit rate 0.22% among 300,000; human platelet-rich plasma, SFLLRN dense granule ATP release, luminescence; inhibition, %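 (compounds screened at 7.5 µM in platelet-rich plasma)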; AID 1663;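 active means mean replicate score, as percent of positive control, at or above 50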
VLA-4 inh: inhibition in a human VLA-4 binding assay. hit rate 0.2% among 330,000. inhibition, % (about 7 µM as worked out from the volumes in the protocol). AID 2557. VLA-4 expressing cells, ligand binding flow cytometry. P13612; in the data active means inhibition above about 50%
CHT block: inhibitors of human choline transporter CHT; Q9GZV3; CHT-expressing cells, membrane potential dye, choline response; hits give low values; B-score at 10 µM; hit rate 0.86% among 310,000;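 active means B-score over 3 SD under the library average, and starting fluorescence ratio not unusually high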;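 further: choline stimulus applied at its EC90 after an EC20 pre-addition; B-score computed on integrated fluorescence ratio after choline addition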
AI-2 QS modul: Vibrio harveyi AI-2 quorum sensing modulation; hit rate 0.4% among 300,000; activity change, % at 7.5 µM; Vibrio harveyi JMH597 AI-2 luminescence/OD600 ratio, 9 h; hits give low values; strain lacks LuxN and CqsS sensors; 0 = neutral-control median; in the data active means activity change below about -75%, passing the limit was not always enough;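 further: luminescence divided by OD600 gain over 9 h not by final OD600 alone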
HIF act: HIF pathway transcriptional activation; hit rate 0.32% among 300,000; U2OS HRE-luciferase reporter, luminescence; normalized: DMSO 0%, desferrioxamine 100%; activation, % at 7.5 µM (by protocol);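 active means mean activation of at least 10% of the iron chelator positive control signal, with at least half of replicates also reaching 10%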
CHT act confirm: human CHT activation, confirmatory screen; AID 504833; CHT-expressing cells, membrane potential dye fluorescence (FDSS); % of choline EC20–EC90 response window; HEK293 expressing CHT LV-AA mutant; choline added at its EC20; shares compounds with CHT allo act; activation, % at 10 µM; hit rate 91% among 2,500;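 active means primary screen active, with duplicate mean activation above negative control mean plus 3 SD, cut at about 11% in these data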
HEK293 MP dye: CHT activator counter-screen hit in parental HEK293 cells; AID 623908; hit rate 62% among 2,500; shares compounds with CHT allo act; ratio readout change at 10 µM, hits read low; membrane potential dye fluorescence (FDSS); measured after EC20 choline addition;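 active means duplicate-averaged ratio beyond 3 SD from buffer wells, up or down, though filed actives are nearly all decreases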
* marks the source's active call; other numbers are inactive results; i = inactive; x = no result given.

SMILES	CHT allo act	Platelet DG rel	VLA-4 inh	CHT block	AI-2 QS modul	HIF act	CHT act confirm	HEK293 MP dye
Cc1cccc(C(C)C)c1NC(=O)COC(=O)CN1C(=O)C2CC=CCC2C1=O (stereo not drawn)	i	-5	0	i	18	-1	x	x
Cc1ccc(NC(=O)c2cc(S(=O)(=O)N3CCOCC3)cn2C)c(C)c1	i	41	27	i	35	0	x	x
O=c1ccn(CCCBr)c(=O)[nH]1	i	3	2	i	22	0	x	x
OCCNc1nc(N2CCN(Cc3ccccc3)CC2)nc2ccccc12	i	3	-7	i	16	1	60*	-72*
Cc1nc(C)n(CCNS(=O)(=O)c2ccc(C)c(C)c2)n1	i	3	5	i	17	0	x	x
CCCCN(C)CCNS(=O)(=O)c1ccc2c(c1)n(C)c(=O)c(=O)n2C	17*	-2	-2	i	15	0	76*	-84*
CN(C)S(=O)(=O)N(CC(=O)NCCSCc1ccc(Cl)cc1)c1ccccc1	8*	-5	19	i	16	0	1	i
O=C(NCCCCc1ccccc1)c1cc([N+](=O)[O-])cc([N+](=O)[O-])c1	i	3	24	i	x	0	49*	-24*
CC(C)(C)NC(=O)c1oc2ccccc2c1COc1ccccc1	i	-8	9	i	12	-1	33*	i
N#CC1=C(N)Oc2cc(O)ccc2C1c1ccccc1 (stereo not drawn)	i	4	3	i	0	1	x	x
Cc1cc(NS(=O)(=O)c2ccc(NC(=O)COc3ccccc3Cl)cc2)no1	i	3	-5	i	-23	0	x	x
CCCn1nc(C(=O)OCC(=O)NC(C)c2ccccc2)c2ccccc2c1=O (stereo not drawn)	i	23	7	i	2	0	x	x
COc1ccc(N2CCN(c3oc(COc4ccccc4)nc3C#N)CC2)cc1	i	x	20	i	x	x	35*	i
Cc1ccc(Sc2cc(NCCCO)c([N+](=O)[O-])c3nonc23)cc1	i	-57	9	i	13	0	x	x
Cc1cc[n+]2c3c(cccc13)CCC2	11*	-17	-15	i	13	0	89*	-85*
O=C(CN1C(=O)NC2(CCc3ccccc32)C1=O)Nc1ccccc1C(F)(F)F (stereo not drawn)	x	x	13	x	x	x	x	x
COc1ccc([N+](=O)[O-])cc1C(=O)NC1CCN(Cc2ccccc2)CC1	6.9*	1	15	i	9	0	46*	-43*
COCCNC(=O)c1c(N)n(/N=C/c2cccs2)c2nc3ccccc3nc12	i	-4	-26	i	31	0	28*	i
O=C(Nc1ccccc1)c1ccccc1CCc1ccccc1	i	0	9	i	6	0	x	x
COc1ccc(N2CCN(c3oc(COc4ccc(Cl)cc4Cl)nc3C#N)CC2)cc1	9.5*	-12	2	i	18	0	27*	i
COc1ccc(NC(=O)C2CCN(C(=O)c3ccccc3)CC2)cc1OC	i	0	4	i	12	0	x	x
CCCCCCn1c(CN2CCC(C)CC2)nc2c1c(=O)n(C)c(=O)n2C	i	2	1	i	11	0	x	x
O=[N+]([O-])c1ccc(C2=CSC3=NCCN23)cc1	7.4*	3	0	i	16	0	43*	-61*
COc1cccc(C(c2nnnn2CCc2ccccc2)N2CCN(c3ccccc3)CC2)c1OC (stereo not drawn)	6.8*	-4	5	i	3	0	21*	i
CC(=O)Nc1ccc(NC(=O)Cn2cc3c(n2)CCCC3)cc1	i	0	3	i	44	0	x	x
SMILES	CHT allo act	Platelet DG rel	VLA-4 inh	CHT block	AI-2 QS modul	HIF act	CHT act confirm	HEK293 MP dye
COc1ccc(-c2nc(C#N)c(NCCCN3CCOCC3)o2)cc1	i	14	-15	i	3	0	24*	-21*
CCn1cc(C(=O)NCCCN(C)C)c(=O)c2cc(F)c(N3CCN(C)CC3)cc21	i	2	8	i	19	1	30*	i
CCc1cc(Br)ccc1NC(=S)NCCc1ccccc1	i	x	-12	i	29	x	12*	i
CCOC(=O)[C@H]1[C@H]2COc3ccc(Br)cc3[C@H]2N2C(=O)CNC(=O)[C@@]12C	x	x	12	x	x	x	x	x
CCOC(=O)c1c(-c2ccccc2)csc1NC(=O)CSc1ccccc1	i	-4	-2	i	3	0	x	x
CC1CCCCC1NC(=O)c1cc(S(=O)(=O)N2CCCCC2)ccc1N1CCOCC1 (stereo not drawn)	x	x	7	x	x	x	x	x
Cc1cc(C(=O)CSc2n[nH]c(N)n2)c(C)n1-c1ccccc1	i	-2	-11	i	30	2	x	x
COc1ccc(NC(=O)COC(=O)c2c3c(nc4ccccc24)CCCC3)cc1Cl	i	x	-3	i	34	0	13*	i
Cc1ccc2c(c1)C(c1ccccc1)N(C(=O)c1c(F)cccc1Cl)CC(=O)N2 (stereo not drawn)	i	1	9	i	20	-1	x	x
CCOC(=O)C(NC(=O)CC)(Nc1sc2c(c1C(=O)OC)CCN(C)C2)C(F)(F)F (stereo not drawn)	7.5*	-2	-13	i	20	0	26*	-49*
O=C(COC(=O)c1cccc(OC(F)F)c1)NCC1CCCO1 (stereo not drawn)	x	x	-8	x	x	x	x	x
CCN1CCN(C(=O)CCn2c(=O)c3cccn3c3cccnc32)CC1	i	4	9	i	22	0	58*	-30*
Cc1ccc(NC(=O)CC2SC(=O)N(c3ccccc3)C2=O)cc1 (stereo not drawn)	i	-14	1	i	25	1	x	x
O=[N+]([O-])c1ccc(C[n+]2ccccc2)cc1	i	0	-9	i	10	0	x	x
